The results in this text go back to PubChem BioAssay (Tox21).

Inconclusive results are not listed. Calls of active or inactive are those of the source. The call rests on the fitted dose curve; in most records, active means well fitted cell-killing curve with a large enough effect in the repeat runs; inconclusive means weak or mixed curves, or effect the other way; inactive means flat fitted curve, though single readings scatter.
On the % scale 0 is the no-effect control and ±100 the full control effect; potency means the concentration at half of the fitted maximal effect.

This experiment is described as follows: qHTS RealTime-Glo MT Cell Viability Assay in HEK293 cells - 40 hour (AID 1224874). Further: nearly all actives have a fitted effect of over 50% in size. The conditions noted are these: RealTime-Glo luminescence; max response: stronger effect = lower value. The source says:
U.S. Tox21 Program National Center for Advancing Translational Sciences [NCATS] NIH Chemical Genomics Center [NCGC] U.S. Environmental Protection Agency [EPA] National Institutes of Environmental Health Sciences [NIEHS] National Toxicology Program [NTP] U.S. Food and Drug Administration [FDA] Tox21 Assay Overview: Measure of cell viability is critical in the cell-base assay. Analysis of cell viability is necessary for the characterization of cell responses to cytotoxic drugs and environmental stress. A RealTime-Glo MT Cell Viability Assay to monitor cell viability in real time of continues cell culture during 40 hours of compound treatment was used to screen Tox21 10K library compounds in Hek293 cells. The RealTime-Glo MT Cell Viability Assay is a nonlytic, homogeneous, bioluminescent method to measure cell viability in real time using a simple, plate-based method. The assay involves adding NanoLuc luciferase and a cell-permeant prosubstrate to cells in culture. Viable cells reduce the proprietary prosubstrate to generate a substrate for NanoLuc luciferase. This substrate diffuses from cells into the surrounding culture medium, where it is rapidly used by the NanoLuc Enzyme to produce a luminescent signal. The signal correlates with the number of viable cells, making the assay well suited for cytotoxicity studies.
Tox21 Assay Protocol Summary: The mixture of Hek293 cell suspension and reagents were dispensed at 600cells/6 ul/well in 1536-well tissue culture treated black solid bottom plates using a Multidrop dispenser. After the assay plates were incubated at a 37 C/5% CO2 incubator for 5 hours, 23 nL of compounds dissolved in DMSO, positive and negative controls was transferred to the assay plate by a pintool work station. The plates were incubated at 37 C for 40 hours. The luminescence intensity were measured at 0h, 8h, 16h, 24h, 32h and 40h time points using ViewLux plate reader during compound treatment.
In general terms: Quantitative high-throughput screening tests each substance at several concentrations.
Consider `Cc1ccc(N=Nc2c(O)c(C(=O)O)cc3ccccc23)c(S(=O)(=O)O)c1`, for which the max response was 1.56% (inactive).
Still for that read-out and setting: the same measure for `O=C1CCCCCCCCCCCC(=O)OCCO1`: -16% (inactive); for `C1CCCNCCC1`: -5.84% (inactive); for `Cc1cc(C(=O)O)ccc1[N+](=O)[O-]`: 9.13% (inactive).
Still for that read-out and setting: under `CCC(C)O` (stereo not given) stands 7.73% (inactive); under `CCO[C@H](Cc1ccc(OCCc2ccc(OS(C)(=O)=O)cc2)cc1)C(=O)O`, 10.3% (inactive); under `C/C=C/C(=O)CC`, 4.11% (inactive).
In the case of `c1ccc(C(O[C@H]2CCCN(CCc3ccc4c(c3)OCO4)C2)c2ccccc2)cc1`, the max response was -24.8% (inactive).
In the case of `C=CC(=O)OCCOCCOC(=O)C=C`, the Potency was 31 µM (active).
Regarding `Nc1ncn([C@H]2C[C@H](O)[C@@H](CO)O2)c(=O)n1`, the max response is 2.14% (inactive).
Still for that read-out and setting: the same measure for `O=C1OC(CN2CCOCC2)CN1/N=C/c1ccc([N+](=O)[O-])o1` (stereo not given): -0.929% (inactive).
Take `C[Si](C)(CCCN)O[Si](C)(C)CCCN`: the max response is -16% (inactive).
`CCN(CC)c1ccc2c(-c3ccccc3C(=O)O)c3ccc(=[N+](CC)CC)cc-3oc2c1`: the Potency is 24.5 µM (active).
Consider `Cc1c(N)cccc1[N+](=O)[O-]`, for which the max response was -13.1% (inactive).
Still for that read-out and setting: the same measure for `CO[C@@H]1[C@H](OC(=O)/C=C/C=C/C=C/C=C/C(=O)O)CC[C@]2(CO2)[C@H]1[C@@]1(C)O[C@@H]1CC=C(C)C`: 18.9% (inactive); for `ClCCOCCOCCCl`: 5.38% (inactive); for `CNC(=O)CN(CCN(CCN(CC(=O)[O-])CC(=O)NC)CC(=O)[O-])CC(=O)[O-].O.[Gd+3]`: 2.96% (inactive).
Same read-out and setting: under `O=S(=O)(Oc1ccc(Cl)cc1)c1ccccc1` stands -29.4% (inactive); under `O=C(NCCO[N+](=O)[O-])c1cccnc1`, 0.0315% (inactive).
The same measure, in the same setting: the same measure for `CCCC(=O)Nc1ccc(O)c(C(C)=O)c1`: -1.71% (inactive).
Take `C[C@@H]1C[C@H]2[C@@H]3CCC4=CC(=O)C=C[C@]4(C)[C@@]3(F)[C@@H](O)C[C@]2(C)[C@@]1(O)C(=O)COC(=O)c1ccncc1`: the max response was -17.8% (inactive).
Still for that read-out and setting: the same measure for `CCOCC(O)COc1ccc(NC(=O)CC[S+](C)C)cc1` (stereo not given): 1.67% (inactive).
Still for that read-out and setting: under `COc1ccnc(CS(=O)c2nc3ccc(OC(F)F)cc3[nH]2)c1OC` (stereo not given) stands -16.2% (inactive); under `CN(C)CCN(Cc1ccc(Cl)cc1)c1ccccn1`, -11% (inactive).
On the same count and under the same terms, under `C[N+](C)(C)CCOC(=O)CCC(=O)OCC[N+](C)(C)C` stands 3.39% (inactive).
Regarding `CCCCCC[C@@H](O)C/C=C\CCCCCCCC(=O)OC`, the max response was 0.122% (inactive).
As to `CCCCC(CC)COC(=O)COc1ccc(Cl)cc1Cl` (stereo not given), the max response was 11% (inactive).
On the same count and under the same terms, under `O=C(O)c1ccccc1Cl` stands -1.6% (inactive).
On the same count and under the same terms, under `Cc1oc(-c2ccccc2)nc1CCOc1cccc2c1ccn2CCC(=O)O` stands -19% (inactive); under `CCOC(=O)C(F)(F)F`, 6.21% (inactive).
Same read-out and setting: under `CC(C)(COC(=O)c1ccccc1)COC(=O)c1ccccc1` stands -28.7% (inactive).
For the compound `CNCCCCOc1ccccc1Cc1ccccc1`, the Potency is 23.9 µM (active).
For `Brc1c2ccccc2cc2ccccc12`, the max response is -17.1% (inactive).
Same read-out and setting: the same measure for `O=C1C(O)=C(O)C(=O)C(O)=C1O`: -9.06% (inactive).
With `O=C(c1ccc(F)cc1)C1CCN(CCn2c(=S)[nH]c3ccccc3c2=O)CC1`, the Potency is 5.35 µM (active).
Regarding `CCC(C)c1cc(C(C)(C)C)c(O)c(C(C)(C)C)c1` (stereo not given), the max response is 0.103% (inactive).
On the same count and under the same terms, under `CC(C)(C)Cl` stands 1.73% (inactive).
For the compound `CC(=O)c1ccc2c(c1)N(CCCN1CCC(CCO)CC1)c1ccccc1S2`, the Potency is 21.3 µM (active).
`Nc1cc(C(=O)O)c(O)c(S(=O)(=O)O)c1`: the max response was 9.59% (inactive).
On the same count and under the same terms, the same measure for `CCCCCCCCCCCCCCOS(=O)(=O)O`: -13.8% (inactive).
